Each structure is given as a SMILES string. Activity calls are given as the source filed them. No rule for the calls is given here.

This assay concerns Potassium Channel [KATP]. In words: off-target receptor, channel and CYP panel, profiling panel, selectivity assay for S1P3 agonist project, biochemical, Ricerca HitProfilingScreen, CYP450 (AID 540351). Conditions: Ricerca receptor/enzyme binding panel plus CYP450, at 30 µM, active compounds read high.

In the case of `O=C(c1cc(C2CC2)on1)N(C1CCCCC1)C1CCCCC1`, the inhibition was 16% (inactive).

One may read the inhibition as the drop in the measured response relative to a control, in per cent.

The values are drawn from PubChem BioAssay AID540351 (The Scripps Research Institute Molecular Screening Center, 2011).
